Results as given in PubChem BioAssay (NCI).
Several values for one entry are separate records, joined by “and”; a condition that tells them apart may be missing. Identical values can stand only once. About 83,000 compounds went through this panel and 20% of them were active in at least one assay; those are over-represented in the sample as a whole.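 How to read the values: 0–100, growth inhibition (40 = 60% inhibited); 0, no net growth; -100 to 0, cell death (-40 = 40% of starting cells died; -100 = all dead).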 Activity calls are given as the source filed them. How the source made its calls: active means growth percent below 10; inactive means the rest.

How the values were obtained:
Assay in all cases: NCI-60 one-dose screen, 48 h (100 = growth as untreated, 0 = no growth, -100 = all killed)
Conditions in all cases: 10 µM unless noted
DU-145 prostate = system: DU-145 prostate
K-562 leukemia = system: K-562 leukemia
MALME-3M melanoma = system: MALME-3M melanoma
MDA-MB-231 breast = system: MDA-MB-231 breast
RXF 393 renal = system: RXF 393 renal
SF-268 CNS = system: SF-268 CNS
SF-295 CNS = system: SF-295 CNS
SF-539 CNS = system: SF-539 CNS
UACC-257 melanoma = system: UACC-257 melanoma
M14 melanoma = system: M14 melanoma

Measured: growth

Clc1ccc2c(c1)N(C1CCCN(Cc3ccccc3)C1)c1ccccc1S2 (centres undefined)
inactive: DU-145 prostate 74.1% | K-562 leukemia 18.5% | MALME-3M melanoma 78.4% | MDA-MB-231 breast 51.8% | SF-268 CNS 39.2% | SF-295 CNS 77.6% | SF-539 CNS 40.8% | UACC-257 melanoma 55.1%
active: RXF 393 renal -15.7% | M14 melanoma -26.9%

O=[N+]([O-])c1ccc(NC(c2ccccc2)c2ccc3cccnc3c2O)cc1 (centres undefined)
active: UACC-257 melanoma -4.88% | M14 melanoma 8.95%
inactive: DU-145 prostate 22.5% | K-562 leukemia 13% | MALME-3M melanoma 17.2% | MDA-MB-231 breast 44.1% | RXF 393 renal 43.9% | SF-268 CNS 12.9% | SF-295 CNS 14.5% | SF-539 CNS 14%

O=C1Cc2ccccc2C(=O)N1
inactive: DU-145 prostate 112% | K-562 leukemia 46.9% | MALME-3M melanoma 104% | MDA-MB-231 breast 44.1% | RXF 393 renal 99.1% | SF-268 CNS 97% | SF-295 CNS 102% | SF-539 CNS 103% | UACC-257 melanoma 89.4% | M14 melanoma 95.3%

Cc1nc(Nc2ccc(Cl)cc2)c2cnn(-c3ccccc3)c2n1
inactive: DU-145 prostate 107% | K-562 leukemia 113% | MALME-3M melanoma 90.3% | MDA-MB-231 breast 111% | RXF 393 renal 93.6% | SF-268 CNS 99.8% | SF-295 CNS 97.1% | SF-539 CNS 99.9% | UACC-257 melanoma 101% | M14 melanoma 100%

CC(C)(C(=O)c1cccnc1)c1cccnc1
inactive: DU-145 prostate 112% and 114% | K-562 leukemia 104% and 115% | MALME-3M melanoma 96.3% and 125% | MDA-MB-231 breast 96.4% and 119% | RXF 393 renal 105% and 119% | SF-268 CNS 107% and 106% | SF-295 CNS 95.7% and 124% | SF-539 CNS 99.5% and 95.9% | UACC-257 melanoma 97.3% and 115% | M14 melanoma 101% and 92.2%

O=[N+]([O-])c1ccc(N/N=C/C2CCCCCC2)c([N+](=O)[O-])c1
inactive: DU-145 prostate 92% | K-562 leukemia 83.4% | MALME-3M melanoma 98% | MDA-MB-231 breast 81.8% | RXF 393 renal 98% | SF-268 CNS 87.4% | SF-295 CNS 98.1% | SF-539 CNS 99.8% | UACC-257 melanoma 96.5% | M14 melanoma 85.1%

COc1cc2c(cc1O)C(=O)CCCC2
inactive: DU-145 prostate 117% | K-562 leukemia 124% | MALME-3M melanoma 108% | MDA-MB-231 breast 108% | RXF 393 renal 105% | SF-268 CNS 90.3% | SF-295 CNS 83.8% | SF-539 CNS 99.6% | UACC-257 melanoma 121% | M14 melanoma 97.2%

COCCNC(C)=O
inactive: DU-145 prostate 112% | K-562 leukemia 105% | MALME-3M melanoma 114% | MDA-MB-231 breast 99.2% | RXF 393 renal 104% | SF-268 CNS 101% | SF-295 CNS 96.3% | SF-539 CNS 99.5% | UACC-257 melanoma 112% | M14 melanoma 109%

Nc1nc(N)c2cc(S(=O)(=O)c3ccccc3)ccc2n1
inactive: DU-145 prostate 30.3% and 40.9% | K-562 leukemia 16.7% and 26.1% | MALME-3M melanoma 58.1% and 29% | MDA-MB-231 breast 48.9% and 51.8% | RXF 393 renal 62% and 85.6% | SF-268 CNS 40.1% and 38% | SF-295 CNS 18.9% | SF-539 CNS 30.5% and 21.8% | UACC-257 melanoma 39% and 59.2% | M14 melanoma 35.2% and 31.9%

CCOCCC(=O)O
inactive: DU-145 prostate 121% | K-562 leukemia 108% | MALME-3M melanoma 116% | MDA-MB-231 breast 105% | RXF 393 renal 108% | SF-268 CNS 112% | SF-295 CNS 102% | SF-539 CNS 102% | UACC-257 melanoma 114% | M14 melanoma 102%

CCNCc1ccccc1
inactive: DU-145 prostate 104% | K-562 leukemia 96.3% | MALME-3M melanoma 101% | MDA-MB-231 breast 110% | RXF 393 renal 118% | SF-268 CNS 104% | SF-295 CNS 105% | SF-539 CNS 102% | UACC-257 melanoma 102% | M14 melanoma 109%

CN(C)C(=S)N(C)C
inactive: DU-145 prostate 110% | K-562 leukemia 106% | MALME-3M melanoma 165% | MDA-MB-231 breast 111% | RXF 393 renal 114% | SF-268 CNS 103% | SF-295 CNS 112% | SF-539 CNS 99.2% | UACC-257 melanoma 107% | M14 melanoma 101%

O=C1C=CC(=O)N1Cc1ccco1
active: DU-145 prostate 4.25%
inactive: K-562 leukemia 94.1% | MALME-3M melanoma 94.5% | MDA-MB-231 breast 84% | RXF 393 renal 68.6% | SF-268 CNS 89.7% | SF-295 CNS 72.2% | SF-539 CNS 108% | UACC-257 melanoma 104% | M14 melanoma 85.3%

CCn1c2ccc(N(C)C)cc2c2cc(N(C)C)ccc21
inactive: DU-145 prostate 108% | K-562 leukemia 90.6% | MALME-3M melanoma 111% | MDA-MB-231 breast 83.8% | RXF 393 renal 97.3% | SF-268 CNS 92.8% | SF-295 CNS 104% | SF-539 CNS 100% | UACC-257 melanoma 93% | M14 melanoma 102%

Cc1cc(=NO)cc(C)n1O
inactive: DU-145 prostate 101% | K-562 leukemia 96.8% | MALME-3M melanoma 112% | MDA-MB-231 breast 118% | RXF 393 renal 123% | SF-268 CNS 99.2% | SF-295 CNS 94.4% | SF-539 CNS 104% | UACC-257 melanoma 112% | M14 melanoma 108%

N#Cc1ccc(/C=C/C(=O)c2ccccc2)cc1
inactive: DU-145 prostate 80.8% and 102% | MALME-3M melanoma 89.2% and 110% | MDA-MB-231 breast 103% | SF-268 CNS 101% | SF-295 CNS 93.7% and 118% | SF-539 CNS 103% and 110% | UACC-257 melanoma 80% and 114% | M14 melanoma 98.6% and 102%
active: K-562 leukemia -35.8% and 6.11%
